According to PubChem BioAssay (Tox21):
Values without a mark were called inactive. Activity calls are given as the source filed them. Calls follow the shape of the full dose curve.

These compounds were tested against Acetylcholinesterase (Homo sapiens) (UniProt P22303) (assay: Acetylcholinesterase (AChE) small molecule antagonists: enzyme-based qHTS assay with human liver microsomes (AID 1347399; also: nearly all actives have a fitted effect of over 60% in size)). Details: Potency: qHTS inhibition; outcome: qHTS inhibition; series mostly up to 115 µM; activity change, negative = inhibition: at the top concentration.
From the text: National Center for Advancing Translational Sciences [NCATS]
Division of Preclinical Innovation [DPI]
U.S. Environmental Protection Agency [EPA]
National Institutes of Environmental Health Sciences [NIEHS]
National Toxicology Program [NTP]
U.S. Food and Drug Administration [FDA]
Acetylcholinesterase (AChE) is the primary cholinesterase in the body that hydrolyzes a key neurotransmitter, acetylcholine. Inhibition of AChE activity can lead to neurotoxicity. The known inhibitors include organophosphorous pesticides (OP), chemical warfare agents, drugs, and various phytochemicals. Some compounds like OP compounds may need metabolic activation to be active AChE inhibitors. The cytochrome P450 (CYP) superfamily in the human microsomes is responsible for the metabolism of various endogenous and exogenous compounds.
An enzyme-based assay with the recombinant human AChE, human liver microsomes and Amplite Colormetric acetylcholinesterase assay kit (AAT Bioquest, Sunnyvale, CA) was used to evaluate compounds in the Tox21 10K library that need metabolic activation for AChE inhibition. The assay uses 5, 5-dithiobis-(2-nitrobenzoic acid) (DTNB) to quantify the thiocholine produced from the hydrolysis of acetylthiocholine by AChE.
Tox21 Assay Protocol Summary:
For the enzyme-based AChE assay with microsomes addition, a mixture of human AChE (50 mU/mL) and human liver microsomes (0.25 mg/mL, final concentration) in 3 uL/well was dispensed into black, clear-bottom 1536-well plates using a Multidrop Combi dispenser (Thermo Scientific, MA). Then, 23 nL of compound or DMSO (vehicle control) was transferred into the assay plates by a Pintool Station (Wako Automation, CA). Following compound addition, 1 uL of NADPH (0.25 mg/mL, final concentration) was transferred to the assay plate by a Flying Reagent Dispenser (Beckman Coulter, CA). The plates were incubated for 30 min at 37 C and 5% CO2, followed by the addition of 4 uL of colorimetric detection cocktail solution (DTNB, acetylthiocholine) into each well using a Flying Reagent Dispenser (Beckman Coulter, CA) and then 10 min incubation at room temperature.
% is scaled to controls: 0 for no effect and ±100 for the full control effect.

Chain of Acetylcholinesterase (Homo sapiens) (P22303 whole entry, looked up): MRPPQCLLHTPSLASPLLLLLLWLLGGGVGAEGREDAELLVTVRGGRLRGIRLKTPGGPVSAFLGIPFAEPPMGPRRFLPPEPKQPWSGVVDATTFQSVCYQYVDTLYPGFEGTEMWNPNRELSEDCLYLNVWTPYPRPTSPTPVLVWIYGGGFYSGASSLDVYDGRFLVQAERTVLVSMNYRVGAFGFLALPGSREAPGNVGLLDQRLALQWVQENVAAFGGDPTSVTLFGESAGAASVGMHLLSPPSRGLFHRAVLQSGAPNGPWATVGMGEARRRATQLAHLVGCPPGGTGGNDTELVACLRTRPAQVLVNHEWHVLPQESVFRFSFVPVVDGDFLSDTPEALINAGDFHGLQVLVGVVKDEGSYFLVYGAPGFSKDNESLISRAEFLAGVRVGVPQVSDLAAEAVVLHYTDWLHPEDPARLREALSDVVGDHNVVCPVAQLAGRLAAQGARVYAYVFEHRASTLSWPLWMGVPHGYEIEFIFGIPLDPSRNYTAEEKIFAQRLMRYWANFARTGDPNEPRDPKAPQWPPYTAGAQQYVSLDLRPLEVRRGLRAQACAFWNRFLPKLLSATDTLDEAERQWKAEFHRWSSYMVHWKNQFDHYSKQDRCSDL

SMILES	activity change, negative = inhibition	outcome	Potency
CCOCCC(=O)OCC	-0.0178%	–	–
Cc1cccc(C)c1OCC(C)N (stereo not given)	–	inactive	–
CC1=Nc2ccc3ccccc3c2C1(C)C	-2.99%	–	–
Cc1cc(C)cc(OCC2CNC(=O)O2)c1 (stereo not given)	-0.3% [at 53 µM]	–	–
CC1OC1C1CCC2(C)OC2C1 (stereo not given)	-1.83%	–	–
COCCOC(=O)c1ccccc1C(=O)OCCOC	–	–	inactive
O=C(NS(=O)(=O)/C=C/c1ccccc1)c1ccc(F)cc1Cl	-0.0891%	–	–
CC/C=C(\C)C=O	-0.0875%	–	–
CC(C)C(=O)OCc1ccccc1	2.11%	–	–
CCCCCCCCCCCCCCCCBr	0.57% [at 23.6 µM]	–	–
C=CC(C)(CCC=C(C)C)OC(=O)c1ccccc1 (stereo not given)	0.817%	–	–
CCN(CC)CC(=O)Nc1c(C)cccc1C(=O)OC	0.733% [at 53 µM]	–	–
C=C(C)C(=O)OCCOc1ccccc1	-4.07%	–	–
O=S(=O)(O)CC(O)CCl (stereo not given)	0.46%	–	–
CC(COC(=O)c1ccccc1)OC(=O)c1ccccc1 (stereo not given)	-0.516%	–	–
Cn1ccc2cc3c(cc21)CCN3C(=O)Nc1cccnc1	2.86% [at 23.6 µM]	–	–
COc1ccc(CCC(C)=O)cc1	–	–	inactive
CN1[C@@H]2CC[C@H]1CC(OC(=O)c1c[nH]c3ccccc13)C2 (stereo not given in full)	0% [at 53 µM]	–	–
O=Cc1c2ccccc2c(Cl)c2ccccc12	-0.831% [at 53 µM]	–	–
CS(=O)(=O)OCCCCOS(C)(=O)=O	–	–	inactive

SMILES	activity change, negative = inhibition	outcome	Potency
CCOC(=O)CC(=O)c1ccccc1	0.0064%	–	–
CC1(C)CCC[C@]2(C)[C@H]3CC(=O)O[C@]3(C)CC[C@@H]12	-3.88%	–	–
CC(C)NC(=O)NC(C)C	-2.6%	–	–
CC1(C)CC(O)CC(C)(C)N1	0.167%	–	–
CCn1ccc(NS(=O)(=O)c2ccc(N)cc2)nc1=O	-0.168% [at 53 µM]	–	–
CN[C@@H]1[C@H](O)[C@H](NC)[C@H]2O[C@@]3(O)C(=O)C[C@@H](C)O[C@H]3O[C@@H]2[C@H]1O	1.31% [at 53 µM]	–	–
CC(=O)c1ccccc1	–	–	inactive
CCCCCCCC(=O)[O-].CCCCCCCC(=O)[O-].[Zn+2]	-0.73% [at 53 µM]	–	–
CN(C)c1cccc(O)c1	–	–	inactive
C[C@]12CC[C@@H]3c4ccc(O)cc4CC[C@H]3[C@@H]1CC[C@@H]2OC(=O)CCC1CCCC1	–	–	inactive
CCCCCCOC(=O)C(C)C	0.373%	–	–
CCOC(=O)NNc1ccc(N(CC)CC(C)O)nn1 (stereo not given)	-0.95% [at 53 µM]	–	–
Cc1ccc(C(C)C)cc1O	-1.07%	–	–
CC(=O)OCC(=O)[C@@]1(O)[C@H](C)C[C@H]2[C@@H]3CCC4=CC(=O)C=C[C@]4(C)[C@@]3(F)[C@@H](O)C[C@@]21C	-2.12% [at 53 µM]	–	–
CCN(CCC#N)c1ccccc1	-1.2%	–	–
OC/C(Br)=C(\Br)CO	-2.53%	–	–
CN(C)C(=S)SC(=S)N(C)C	–	–	inactive
N#Cc1ccccc1C#N	-2.17%	–	–
CCCCCC#CC(=O)OC	-1.76%	–	–
CCC(C(=O)OCCN1CCOC(c2ccccc2)C1C)c1ccccc1 (stereo not given)	-0.837% [at 53 µM]	–	–
